# PubChem BioAssay (NCI)
# This is part of a sample that, as a whole, favours compounds with a hit. Of some 83,000 tested, about 20% had one in any assay.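 Assay: single dose, 48 h. Readout: percent growth (0 = no net growth; negative = cell death). Active: <10.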 Unmarked numbers belong to inactive results. The source made the active and inactive calls.
# System: MALME-3M melanoma
# Assay: NCI-60 one-dose screen, 48 h (100 = growth as untreated, 0 = no growth, -100 = all killed)
# Settings: 10 µM unless noted
row,Structure (SMILES),growth
1,CC(=O)Nc1ccc2c(c1)c(NC(C)=O)nn2C(=O)Nc1ccc(Cc2ccccc2)cc1,86.5%
2,Cc1ccc2c(c1)O/C(=C\c1cccc(OCC(=O)c3ccccc3)c1)C2=O,94.7%
3,Nc1nc(SCc2ccccc2)c2ncn(C3CCCC3)c2n1,121%
4,Cn1c2ccccc2c2c3c(c4c5ccccc5n(CCCCCC#N)c4c21)C(=O)N(O)C3=O,28.6%
5,CCN(CC)Cc1cc(Nc2c3ccc(Cl)cc3nc3c(C)cccc23)ccc1O,-87% (active)
6,CS(=O)(=O)c1ccc(-c2cnc3ccc(-c4cccc(S(C)(=O)=O)c4)nn23)cc1,35.3%
7,COc1ccc(CCN2CCCn3c2nc2ccccc2c3=O)cc1,59.8%
8,CC#CC#Cc1cccc(=O)o1,78.9%
9,c1ccc2c(Nc3cccc4ccccc34)cccc2c1,50%
10,c1ccc(CSc2ncnc3nc[nH]c23)nc1,103%
11,O=C(O)c1cccnc1Br,109%
12,COc1ccc(-c2cc(-c3cccnc3)nc3sc4c(=O)n(-c5ccc(C)cc5)cnc4c23)cc1OC,102%
13,CNC(=O)c1cc(Oc2ccc3nc(NC(=O)Nc4ccc(CN5CCOCC5)c(C(F)(F)F)c4)sc3c2)ccn1,8.17% (active)
14,CCN(CC)CCCC(C)NCCCNc1cccc2cccnc12 (stereo not drawn),88.1%
15,CCCCN(CCCC)Cc1c(C)[nH]c2cc(OC)ccc2c1=O,98%
16,O=C1C[C@H](Sc2nc(-c3ccc(F)cc3)cc(C(F)(F)F)n2)[C@H]2CO[C@@H]1O2,89.1%
17,CCCCOc1ccc(NC(=O)n2nc(NC(C)=O)c3cc(NC(C)=O)ccc32)cc1,93.3%
18,CSc1ncnc2c1ncn2C1CCCO1 (stereo not drawn),93.6%
19,Oc1ccccc1N=Cc1c(O)ccc2ccccc12,82.9%
20,Cn1c2ccccc2c2c3[nH]c(=O)[nH]c(=O)c3c3c4ccccc4n(C)c3c21,20%

row,Structure (SMILES),growth
1,CCOC(=O)c1c2ncccc2n2c(=O)n(-c3ccc(Cl)cc3)nnc12,95.7%
2,O=C(COc1cccc(/C=C2/Oc3ccccc3C2=O)c1)Nc1nccs1,-71% (active)
3,NS(=O)(=O)c1ccc(Nc2nc3n[nH]c(Nc4ccccc4)c3c(=O)[nH]2)cc1,103%
4,OCCNCCNc1c2ccccc2nc2ccccc12,42.1%
5,COc1ccc(OCC(=O)Nc2ccc(-c3nc4ccccc4s3)cc2C)cc1,100%
6,CCCCNP1(NCCCC)=NP(NCCCC)(NCCCC)=NP(NCCCC)(NCCCC)=NP(NCCCC)(NCCCC)=N1,-18.1% (active)
7,COCCCN=C(N)c1ccc(NC(=O)c2ccc(C(=O)Nc3ccc(C(N)=NCCCOC)cc3)cc2)cc1,75.5%
8,Cn1c2ccccc2c2c3c(c4c5ccccc5[nH]c4c21)C(=O)N(N)C3=O,69.2%
9,CCN(CC)Cc1cc(Nc2c3ccccc3nc3cc(Cl)ccc23)ccc1O,-91.4% (active)
10,COc1nc2c(cc1S(=O)(=O)c1ccccc1)CCc1c-2cnn1-c1ccc(Cl)cc1,96.8%
11,CN(CC(=O)N(Cc1ccc(C2CCCCC2)cc1)c1ccc(C(=O)NO)cc1)S(=O)(=O)c1c(F)c(F)c(F)c(F)c1F,86.4%
12,COc1cc(-c2nc3ccccc3s2)ccc1NC(=O)COc1ccc(Cl)cc1,48.3%
13,CSc1[nH]c2ncnc(N)c2c1C#N,107%
14,O=C1Nc2c(ccc(Cl)c2Cl)/C1=C/c1cc(Br)c(O)c(Br)c1,29.4%
15,NS(=O)(=O)N(c1cc(C(F)(F)F)cc(C(F)(F)F)c1)C1CCN(Cc2ccc(F)cc2)CC1,29%
16,COc1nc2c(cc1S(=O)(=O)c1ccccc1)CCc1c-2cnn1Cc1ccccc1,91.3%
17,CN1CCN(Cc2ccc(NC(=O)c3[nH]ncc3Nc3ccnc4ccsc34)cc2)CC1,60.6%
18,CC1(C)CC(C(=O)OCCCCCCCCCCC[P+](c2ccccc2)(c2ccccc2)c2ccccc2)C(C)(C)N1O (stereo not drawn),-68.3% (active)
19,C=CC[N+]1(CC)CCN=C1CCCCCCCCCCCCCCCCC (stereo not drawn),-46.4% (active)

# System: MDA-MB-231 breast
# Assay: as above
# Settings: 10 µM unless noted
row,Structure (SMILES),growth
1,CC(=O)Nc1ccc2c(c1)c(NC(C)=O)nn2C(=O)Nc1ccc(Cc2ccccc2)cc1,69.9%
2,Cc1ccc2c(c1)O/C(=C\c1cccc(OCC(=O)c3ccccc3)c1)C2=O,79%
3,Nc1nc(SCc2ccccc2)c2ncn(C3CCCC3)c2n1,106%
4,Cn1c2ccccc2c2c3c(c4c5ccccc5n(CCCCCC#N)c4c21)C(=O)N(O)C3=O,27.9%
5,CCN(CC)Cc1cc(Nc2c3ccc(Cl)cc3nc3c(C)cccc23)ccc1O,-48.6% (active)
6,CS(=O)(=O)c1ccc(-c2cnc3ccc(-c4cccc(S(C)(=O)=O)c4)nn23)cc1,49.4%
7,COc1ccc(CCN2CCCn3c2nc2ccccc2c3=O)cc1,42.5%
8,CC#CC#Cc1cccc(=O)o1,45%
9,c1ccc2c(Nc3cccc4ccccc34)cccc2c1,46%
10,c1ccc(CSc2ncnc3nc[nH]c23)nc1,97.6%
11,O=C(O)c1cccnc1Br,107%
12,COc1ccc(-c2cc(-c3cccnc3)nc3sc4c(=O)n(-c5ccc(C)cc5)cnc4c23)cc1OC,90.1%
13,CNC(=O)c1cc(Oc2ccc3nc(NC(=O)Nc4ccc(CN5CCOCC5)c(C(F)(F)F)c4)sc3c2)ccn1,28.8%
14,CCN(CC)CCCC(C)NCCCNc1cccc2cccnc12 (stereo not drawn),81.4%
15,CCCCN(CCCC)Cc1c(C)[nH]c2cc(OC)ccc2c1=O,104%
16,O=C1C[C@H](Sc2nc(-c3ccc(F)cc3)cc(C(F)(F)F)n2)[C@H]2CO[C@@H]1O2,96.2%
17,CCCCOc1ccc(NC(=O)n2nc(NC(C)=O)c3cc(NC(C)=O)ccc32)cc1,105%
18,CSc1ncnc2c1ncn2C1CCCO1 (stereo not drawn),110%
19,Oc1ccccc1N=Cc1c(O)ccc2ccccc12,57%
20,Cn1c2ccccc2c2c3[nH]c(=O)[nH]c(=O)c3c3c4ccccc4n(C)c3c21,46%

row,Structure (SMILES),growth
1,CCOC(=O)c1c2ncccc2n2c(=O)n(-c3ccc(Cl)cc3)nnc12,91.2%
2,O=C(COc1cccc(/C=C2/Oc3ccccc3C2=O)c1)Nc1nccs1,66.1%
3,NS(=O)(=O)c1ccc(Nc2nc3n[nH]c(Nc4ccccc4)c3c(=O)[nH]2)cc1,97.7%
4,OCCNCCNc1c2ccccc2nc2ccccc12,57.9%
5,COc1ccc(OCC(=O)Nc2ccc(-c3nc4ccccc4s3)cc2C)cc1,85.7%
6,CCCCNP1(NCCCC)=NP(NCCCC)(NCCCC)=NP(NCCCC)(NCCCC)=NP(NCCCC)(NCCCC)=N1,-20.9% (active)
7,COCCCN=C(N)c1ccc(NC(=O)c2ccc(C(=O)Nc3ccc(C(N)=NCCCOC)cc3)cc2)cc1,112%
8,Cn1c2ccccc2c2c3c(c4c5ccccc5[nH]c4c21)C(=O)N(N)C3=O,82.9%
9,CCN(CC)Cc1cc(Nc2c3ccccc3nc3cc(Cl)ccc23)ccc1O,-65.2% (active)
10,COc1nc2c(cc1S(=O)(=O)c1ccccc1)CCc1c-2cnn1-c1ccc(Cl)cc1,95.3%
11,CN(CC(=O)N(Cc1ccc(C2CCCCC2)cc1)c1ccc(C(=O)NO)cc1)S(=O)(=O)c1c(F)c(F)c(F)c(F)c1F,40.3%
12,COc1cc(-c2nc3ccccc3s2)ccc1NC(=O)COc1ccc(Cl)cc1,45.9%
13,CSc1[nH]c2ncnc(N)c2c1C#N,98.8%
14,O=C1Nc2c(ccc(Cl)c2Cl)/C1=C/c1cc(Br)c(O)c(Br)c1,74.8%
15,NS(=O)(=O)N(c1cc(C(F)(F)F)cc(C(F)(F)F)c1)C1CCN(Cc2ccc(F)cc2)CC1,67.7%
16,COc1nc2c(cc1S(=O)(=O)c1ccccc1)CCc1c-2cnn1Cc1ccccc1,59.1%
17,CN1CCN(Cc2ccc(NC(=O)c3[nH]ncc3Nc3ccnc4ccsc34)cc2)CC1,12.6%
18,CC1(C)CC(C(=O)OCCCCCCCCCCC[P+](c2ccccc2)(c2ccccc2)c2ccccc2)C(C)(C)N1O (stereo not drawn),-70.2% (active)
19,C=CC[N+]1(CC)CCN=C1CCCCCCCCCCCCCCCCC (stereo not drawn),-89.7% (active)
